{"source": "PubChem BioAssay AID1508600", "about": "(Functional Genomics Laboratory (NCATS/FGL), 2020)", "note": "Screen size: about 53,000 sequences; about 3,700 (7%) were called active. The sample as a whole holds a higher share of actives than the screen did. Unmarked numbers belong to inactive results.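 Rule for the calls: active = gene knockdowns whose robust z-score for IL-1 alpha signal is at least 2 or at most -2, so actives lie on both sides; inactive = the rest.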"}
{"assay": "Components of the Cytosolic LPS Sensing Pathway: Gene Identification via Genome-wide siRNA Screen;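 note: robust z of the log signal after scaling to non-targeting control siRNA wells of the plate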", "conditions": "RAW264.7 macrophages, IL-1a HTRF, actives lie on both sides, screened at 100 nM (by protocol), cells primed 5 h with Pam3CSK4 first", "method_in_brief": "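Knockdown: 100 nM siRNA, 48h, RAW264.7. Stimulation: Pam3CSK4 5 h, then LipidA via TransIT-TKO 24 h. Output: supernatant IL-1a HTRF, negative-control-normalized, log robust z-score; viability by CellTiter-Glo.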"}
{"sequence": "GGAUUACACACCUACGAUCTT against Taf10", "z-score": -1.63}
{"sequence": "GCAAGUCCUAGUGUCCUGATT against N6amt1", "z-score": -0.213}
{"sequence": "AGAAAUGCCUCUUCAGUGATT against Olfr884", "z-score": 1.59}
{"sequence": "GGAAAAAAACUUGCUGGAUTT against Ppp3ca", "z-score": -0.681}
{"sequence": "GGCAGGACACCAUAUGGUUTT against Tedc1", "z-score": "-2.16 (active)"}
{"sequence": "GGACCAAUGUUUUCUUCCUTT against Gngt2", "z-score": 0.773}
{"sequence": "GGCUACUUCUGUACUAGGATT against Gclc", "z-score": -1.05}
{"sequence": "GGAGAUCACCUACGACAUGTT against Lgals8", "z-score": 0.446}
{"sequence": "CCCUGUACCUAGCUCAAGATT against Ecel1", "z-score": -0.693}
{"sequence": "GGCCCUCAAUACCUGUGGUTT against Olfr690", "z-score": "-3.13 (active)"}
{"sequence": "GGGAUACCCGGCGUAAUCUTT against Col4a2", "z-score": 1.31}
{"sequence": "GCUCAUGAUCAUAUCAUGATT against 1810055G02Rik", "z-score": 0.647}
{"sequence": "GAAAGUUUACGGGAAAUCUTT against Klf13", "z-score": "2.04 (active)"}
{"sequence": "GCCUGUCCACAUCACUGUATT against Tmem171", "z-score": -0.16}
{"sequence": "GGAUCCCAAGUUCAAAGCCTT against Rfxap", "z-score": "2.07 (active)"}
{"sequence": "GGUGGAAGCAAUUUUAAAUTT against Trpc7", "z-score": 0.384}
{"sequence": "GGAGUUAGAAACUCAUUUUTT against Ppargc1b", "z-score": 1.5}
{"sequence": "GCUGGGCUACAAUACAUAUTT against Fgf3", "z-score": -0.0573}
{"sequence": "GGCUUUGUCGUUAAUUUUUTT against Auh", "z-score": 0.322}
{"sequence": "GGUUAUCUCAAAACUCGACTT against Prox2", "z-score": -0.119}
{"sequence": "GGAGAUGCUGUUCUUUCCGTT against Casc3", "z-score": -1.18}
{"sequence": "GGAUGAACACUGUUACAAATT against Tusc3", "z-score": 0.352}
{"sequence": "GGAGGAAUUCAUUAGAAACTT against Psmc1", "z-score": "-2.04 (active)"}
{"sequence": "CCAAGAUACCUUUUUUGAGTT against Paox", "z-score": 0.455}
{"sequence": "GCAGUUCACGCAGUGGAAGTT against Fam25c", "z-score": 1.3}
{"sequence": "CCCUUGAGUCAUUCUCUAATT against Gsto1", "z-score": 0.0391}
{"sequence": "GGUCUCCACUGAGGACUGUTT against Ndufa2", "z-score": 0.284}
{"sequence": "GGAAAACAGUGGUAGCUUATT against Cnp", "z-score": 0.187}
{"sequence": "GGCCACAGUAAUGGGAAAUTT against Cga", "z-score": -0.208}
{"sequence": "GGUUGAAGCAGAAGAUAAUTT against Asnsd1", "z-score": "-2.2 (active)"}
{"sequence": "GCUUUGACUGGAAUGACGGTT against Pex7", "z-score": "-2.2 (active)"}
{"sequence": "GGGAGAAGGUAAGUGCAUGTT against Golga7b", "z-score": -0.343}
{"sequence": "CCUACGUGAACAUGACGGUTT against Agfg1", "z-score": 0.096}
{"sequence": "GGUGUCAACUUUAUUCUUUTT against Rab1a", "z-score": 0.813}
{"sequence": "GGGCACCUAUUCAGAUACCTT against Map2", "z-score": 0.685}
{"sequence": "GGCUGUCAAGAAGCACAUCTT against Inhba", "z-score": 1.08}
{"sequence": "GCAAUGAGUAUUCAUGCAATT against Sec61a2", "z-score": -1.86}
{"sequence": "CCCGUUGCUUUAGAGCUCUTT against Dph2", "z-score": 0.912}
{"sequence": "GGACUACAUCAACCUGGAUTT against Mlf2", "z-score": 0.25}
{"sequence": "GGCAGAUUGAUAAAAUUCATT against Stag1", "z-score": -0.223}
{"sequence": "GGACUAUGGCUCAGCACUCTT against Ttyh1", "z-score": -0.394}
{"sequence": "GGCUAAAGGAAACUCACCUTT against Duoxa2", "z-score": "-3.33 (active)"}
{"sequence": "UUCCCACUCUGACUAUUUUTT against Olfr970", "z-score": -0.0332}
{"sequence": "GGCCAUCAUAUCACCAUUUTT against Rcsd1", "z-score": 1.6}
{"sequence": "GGGAUGCUCUGAACAUUGATT against Anxa2", "z-score": "3.22 (active)"}
{"sequence": "GGACAUUUGAUAUUGAAGATT against B3gnt2", "z-score": -1.88}
{"sequence": "GGACAAGCUAAGCAUUGAGTT against Atp6ap1", "z-score": -1.45}
{"sequence": "CCUUCUACUGGCAACCUAUTT against Zfp110", "z-score": 0.25}
{"sequence": "GGCCUUUACACGUGAGUCUTT against Zfp420", "z-score": -0.864}
{"sequence": "CCCAUUUCACUUCAGUUUGTT against Osbp2", "z-score": -0.253}
{"sequence": "GGAAGAAAUGAUGAAUGACTT against Chmp2a", "z-score": "2.36 (active)"}
{"sequence": "CCGAGUUCGGGUAUCUUGGTT against Grwd1", "z-score": -0.885}
{"sequence": "GGUAUGUCUAAGAAAACCATT against Pi4ka", "z-score": 0.173}
{"sequence": "GGAUCUUAGCAUGUCAACATT against Zfp330", "z-score": -1.29}
{"sequence": "GCACGACUACUUCUCAAAUTT against Prpf6", "z-score": 0.376}
{"sequence": "CGAUCGAAUCCUUAAGUACTT against Ttll1", "z-score": -0.0193}
{"sequence": "GGAAGAAAUACUACAGCCATT against Ptpn12", "z-score": -0.733}
{"sequence": "CCAACAACGGCAUUCACUATT against Ebf3", "z-score": -0.676}
{"sequence": "GGGCAGCUACGUCAUUAAGTT against Prkg2", "z-score": -0.442}
{"sequence": "CCGUUAGAGCUGUUAUUUUTT against Olfr556", "z-score": 0.959}
{"sequence": "CGUUCUCUUGAAAUAAGCCTT against Pogk", "z-score": -0.147}
{"sequence": "GGAUAUGUUUGGUUAUUUCTT against Acbd4", "z-score": -0.0997}
{"sequence": "GGUGACACAGCUGCUUUUCTT against Dact2", "z-score": 0.107}
{"sequence": "CCAAUAACUCUAAAUAGGCTT against Trhr", "z-score": 0.308}
{"sequence": "GCCUAUACUAUAGAAUUACTT against Sgsm2", "z-score": "2.2 (active)"}
{"sequence": "GGCCUUAGAAUUUGAUUCUTT against Slc30a8", "z-score": 0.814}
{"sequence": "CGUGGUCUCGGACACUUUCTT against Hcn2", "z-score": -0.096}
{"sequence": "GCCAAGAAAGAUCAUUGACTT against Far2", "z-score": -0.703}
{"sequence": "GGAACUUCAUCCAAACUGATT against Ap4m1", "z-score": -0.12}
{"sequence": "GGUGCAACAAUCAUUUGAATT against Casp4", "z-score": -0.431}
{"sequence": "CGGUUCUGGGAAUUCUUUGTT against Olfr624", "z-score": "-2.11 (active)"}
{"sequence": "GGAGAGACUCAGGAGUUUUTT against Rnd2", "z-score": "2.74 (active)"}
{"sequence": "GCUAUAAGGCUUAAUAGGGTT against Dleu7", "z-score": 1.97}
{"sequence": "GGAUACAUUAAGGUGCAAGTT against Aldh1a7", "z-score": 0.819}
{"sequence": "CCAAAGAAGGUGAGAUUUGTT against Clstn1", "z-score": -0.161}
{"sequence": "GGACACCACCAAUCUUGACTT against Arsg", "z-score": -1.57}
{"sequence": "GGGAACCAGUACAAUUACATT against Glt8d1", "z-score": -0.755}
{"sequence": "GGUAUUUUGAUGUUGGACUTT against Hhat", "z-score": 0.989}
{"sequence": "GGCUGAACAGGCAUGAUCATT against Rpap1", "z-score": "-3 (active)"}
{"sequence": "GGAACUGAUCUGGAAGAAUTT against Sord", "z-score": -0.392}
{"sequence": "GGUUCAGCUUUUCAUCAGUTT against Cops3", "z-score": 1.37}
{"sequence": "GCUUGCUAAGAUUGAGUAUTT against Cerkl", "z-score": -0.928}
{"sequence": "GGAAAGCUCUCAAUACCUGTT against Olfr633", "z-score": -0.688}
{"sequence": "CCAGUUCCGGUCAGAUUAUTT against Gnal", "z-score": -1.55}
{"sequence": "GCUGAGUUGACUCCUACUGTT against Mcpt1", "z-score": "-2.23 (active)"}
{"sequence": "GGACACCUACUUGGUAUUGTT against Epor", "z-score": -0.632}
{"sequence": "GGCAUUCAUGACAAUGGCUTT against Rab1b", "z-score": -1.89}
{"sequence": "GGAAAUCGAAUGAAUAACCTT against Klf12", "z-score": "3.45 (active)"}
{"sequence": "GGCCCAUAUUUUAUUACCGTT against Galns", "z-score": -1.84}
{"sequence": "GGCCCUCUCCAAGUCUAUATT against Pex7", "z-score": 0.7}
{"sequence": "GGCCACCAAGACCAAUGAUTT against Akap8", "z-score": 0.154}
{"sequence": "GUUGUAUUUCUUUGUCCUCTT against Olfr1097", "z-score": "2.21 (active)"}
{"sequence": "GGAGAACAUUCAGGUGACATT against Pdgfd", "z-score": -0.625}
{"sequence": "GGAAAUUUUUUCCUUUCCUTT against Olfr211", "z-score": -0.638}
{"sequence": "CCUCCAAGACUUAAAAGUATT against Csde1", "z-score": 0.776}
{"sequence": "UGGUUGUAUUAUUCUGUUGTT against Defb38", "z-score": 0.188}
{"sequence": "GGGAGAUCUUGACAAAUUCTT against Aplp1", "z-score": "2.32 (active)"}
{"sequence": "GCCUGUUCUCAAGACUGACTT against Sema4a", "z-score": "2.06 (active)"}
{"sequence": "GCGCAGAACCCAGAUGAAGTT against Necap2", "z-score": 0.836}
{"sequence": "GAUUCCAAGACAUUAAACATT against Fxn", "z-score": 0.485}
{"sequence": "GGAAAACACAGCUACGGAATT against Ak5", "z-score": "2.21 (active)"}
{"sequence": "GGAUGGUCGAAACAAUAACTT against Stk32b", "z-score": "2.16 (active)"}
{"sequence": "GGAGGAAUUUCAAAUACUATT against A530032D15Rik", "z-score": 0.853}
{"sequence": "GGUUUCGUACCAUGAAACATT against Stx2", "z-score": -0.147}
{"sequence": "GCACCUAGAUUGAUCAUAGTT against Olfr1183", "z-score": -0.894}
{"sequence": "GGAAUUUCAAAGAGACAAATT against Cyfip1", "z-score": -0.423}
{"sequence": "GGCUUACAGUUCCAUAUGGTT against Olfr401", "z-score": -1.11}
{"sequence": "GCUGAAGUUUACUAUAACATT against Marco", "z-score": 0.565}
